Data reported in PubChem BioAssay AID597 (National Center for Advancing Translational Sciences (NCATS), 2007).
Hit rate of the full screen: of about 68,000 compounds, about 60 (0.09%) were called active. Calls come from the whole dose curve; as a rule, active = well fitted curve in the direction sought with a large enough effect; inconclusive = small, poorly fitted or top-dose-only effect; inactive = flat fitted curve, though single readings scatter. Not all results are given here.

Experiment: qHTS Assay for Epigenetic Modulators; note: % of control where 0% means no effect
Settings: mouse C127i GFP locus derepression, cytometry, 30 h; series mostly up to 46.1 µM; GFP derepression (activation): at the top concentration
Source text: NIH Molecular Libraries Screening Centers Network [MLSCN] NIH Chemical Genomics Center [NCGC] MLSCN Grant: 1 X01 MH079860-01 Assay Provider: Elisabeth D. Martinez, University of Texas SW Medical Center NCGC Assay Overview: The Locus Derepression assay detects the derepression of a GFP reporter that is stably integrated in a region of the genome of murine c127i mammary cells that is presumably silenced. GFP transcription in this construct is controlled by a CMV promoter, which normally is strong and constitutively active. However, this line was selected for lack of constitutive expression of the GFP protein. GFP production can be induced by incubating the cells with histone deacetylase or DNA methyltransferase inhibitors. Compounds that cause derepression of the locus to express GFP are identified by enumerating GFP positive cells using a laser-scanning microplate cytometer. For further details of this screen and follow-up characterization, see R.L. Johnson, W. Huang, A. Jadhav, C.P. Austin, J. Inglese, E.D. Martinez, A Quantitative High-Throughput Screen Identifies Potential Epigenetic Modulators of Gene Expression, Analytical Biochemistry (2008) 375(2):237-48.
NCGC Assay Protocol Summary: Two hundred and fifty cells in 5 uL per well were dispensed into black, clear-bottom 1536-well plates. Twenty-three nL compound was transferred to the assay plate and cells were incubated 30 hours at 37 C. Medium was removed, cells were washed two times with PBS, and GFP-positive cells were enumerated as fluorescent objects between the sizes of 20 to 120 um width and depth using an Acumen Explorer. Keywords: NIH Roadmap, MLSCN, MLI, MLSMR, qHTS, NCGC, qHTS, HDAC, DNMT, HAT, DNA methyltransferases, histone acetyl transferases, histone deacetylases

GFP derepression (activation), inactive:
COc1ccc(CNC(=O)C2CCN(S(=O)(=O)N3CCOCC3)CC2)cc1 4.7%
COc1ccc(C(CC(=O)O)NC(=O)Cc2ccccc2)cc1 (stereo not drawn) 0.9%
COC(=O)c1ccc(N(CC(=O)NC2CCCC2)C(=O)CNC(=O)c2ccco2)cc1 -1.3%
COc1ccc2[nH]c3c(=O)n(Cc4ccco4)cnc3c2c1 0.4%
CCCSc1nc2c(c(=O)n(C)c(=O)n2C)n1Cc1ccc(C)cc1 4.3%
O=C(CN1CCN(C(=O)c2cccc(F)c2)CC1)Nc1ccccc1F 2.3%
Cc1cc(N(C)C)cc(C)[n+]1[O-] -2.2%
O=C(c1cccc(F)c1)N1CCC2(CCCN(Cc3ccncc3)C2)CC1 0% [at 9.22 µM]
O=c1[nH]c(=O)n([C@H]2C[C@H](O)[C@H](CO)O2)cc1Br 0%
Cc1cccc(NC(=O)CSc2nc3c(c(=O)[nH]2)CCC3)c1C 0%
Cc1nn(-c2ccccc2)c2[nH]c(C(F)(F)F)cc(=O)c12 -2.9%
COC(=O)c1cc(C(=O)OC)cc(N2C(=O)CC(N3CCN(c4ccccc4)CC3)C2=O)c1 (stereo not drawn) 5.1%
CSCCC(NS(=O)(=O)/C=C/c1ccccc1)C(=O)N1CCC(C)CC1 (stereo not drawn) -1.5%
C=CCc1cccc2cc(C(=O)OCC)c(=O)oc12 0.1%
COC(=O)c1ccc(CSc2ccccc2C)o1 2.1%
CCN(c1ccccc1)S(=O)(=O)c1cccc(C(=O)O)c1 1.2%
COCCn1c(=O)c(-c2cccs2)nc2cnc(N3CCN(C)CC3)nc21 -2.7% [at 9.22 µM]
CN(Cc1ccco1)c1ncncc1-c1ccoc1 3.4% [at 9.22 µM]
CN/C(=C\[N+](=O)[O-])NCCSCc1csc(CN(C)C)n1 0% [at 20.6 µM]
Cc1cccc(Cn2c(N3CCN(c4ccccc4)CC3)nc3c2c(=O)n(C)c(=O)n3C)c1 0%
O=C(c1ccc(=O)[nH]c1)N(Cc1ccco1)C1(C(=O)NC2CCCCC2)CCCCC1 -2.2%
CCCCC(CC)C(=O)Nc1ccc(Cl)cn1 (stereo not drawn) -1.7%
O=C(Nc1ccccc1)N[C@H]1C[C@H](C(=O)O)Nc2cc(Cl)cc(Cl)c21 0%
CC1(C)CC(=O)c2cc(OCC(=O)NCC3CCCO3)ccc2O1 (stereo not drawn) -1%
COc1ccccc1CN1CC2(CCN(S(=O)(=O)c3ccccc3)CC2)C1 -2.3% [at 9.22 µM]
COc1ccc2[nH]c3cc4c(=O)c5cc(OC)ccc5[nH]c4cc3c(=O)c2c1 1.1% [at 9.22 µM]
Oc1c(C(c2ccccn2)N2CCOCC2)ccc2cccnc12 (stereo not drawn) 1.6%
Cc1ccc(C(c2nnnn2C(C)(C)C)N2CCc3ccccc3C2)cc1 (stereo not drawn) -2.3%
CCOC(=O)C1(C(F)(F)F)N=C(N(C)C)OC(N(C)C)=N1 0%
CCC[C@H]1C(=O)N2C(N(C)C)=Nc3ccc(C)cc3N2C1=O 1.7% [at 20.6 µM]
Cc1cc(N2CCCCC2)nc2ccc(Cc3ccc4nc(N5CCCCC5)cc(C)c4c3)cc12 -2.2% [at 9.22 µM]
CCOCC(=O)Nc1cc(OC)c(Cl)cc1OC 0%
COCc1nc2ccccc2n1Cc1ccccc1Br 2.1%
O=C(NC1CCCCC1)n1c(=O)oc2cc(S(=O)(=O)N3CCCCC3)ccc21 -7.3%
COCCn1c(=O)c(-c2cccs2)nc2cncnc21 2.3% [at 9.22 µM]
O=C(COC(=O)c1ccc2c(c1)OCCO2)NCc1ccccc1 1.1%
Cc1ccccc1-c1nc(N(C)Cc2ccco2)c2ccccc2n1 -2.9% [at 9.22 µM]
COCCn1c(=O)c(-c2ccc(OC)cc2)nc2cnc(Oc3cccc(Cl)c3)nc21 -2.7% [at 9.22 µM]
O=c1c(-c2ccc(F)cc2)nc2cnc(N3CCOCC3)nc2n1-c1ccccc1 2.3% [at 9.22 µM]
NC(=O)C1(N2CCCCC2)CCN(C(=O)c2ccc(C#Cc3ccccc3)o2)CC1 0.2%
Nc1ccc(-c2nnc(-c3ccc(-c4ccccc4)cc3)o2)cc1 1.6%
COc1ccc(Cl)cc1NC(=O)C1CC(=O)N(c2ccc(F)cc2)C1 (stereo not drawn) 0%
CC1C(c2ccccc2)=[N+]([O-])C2(CCCC2)N1O (stereo not drawn) 5%
S=c1c2[nH]cnc2ncn1CCSc1ncnc2nc[nH]c12 3.4% [at 9.22 µM]
CN1CCN(c2ncncc2-c2ccc(C(=O)N(C)C)cc2)CC1 -2.3% [at 9.22 µM]
CCCCCNC(=O)Cc1ccc(OC)cc1 3.3%
COC(=O)c1ccc(CSc2nncn2C)cc1 15.3%
CC(C)(C)NC(=O)NC(=O)COC(=O)Cn1c(C(F)(F)F)nc2ccccc21 -1.3%
CC(C)[C@H](CO)Nc1nc(Nc2cc(N)cc(Cl)c2)c2ncn(C(C)C)c2n1 -2.5%
C[C@@H](N)[C@@H](C)Cc1ccccc1 0% [at 9.22 µM]
Cc1cc(NC(=O)CCC(=O)N(c2ccccc2)C(C(=O)NC2CCCC2)c2ccncc2)no1 (stereo not drawn) 1%
COc1ccc(C(=O)N2CCC3(CCCN(C(c4ccccc4)c4ccccc4)C3)CC2)cc1 -2.3% [at 9.22 µM]
COc1ccc(-c2cc(C(F)(F)F)n3nc(C(=O)N4CCOCC4)c(Cl)c3n2)cc1 0%
O=C(CS(=O)(=O)c1cn(Cc2cccc(F)c2)c2ccccc12)N1CCCCC1 2.3%
O=C(O)c1ccc(COc2c(F)c(F)cc(F)c2F)o1 -2.7%
Cc1ccc(Oc2nc3ccccc3n3c(C)nnc23)cc1 0.5%
CCC(c1nnnn1C1CCCC1)N1CCN(C(=O)c2ccco2)CC1 (stereo not drawn) -2.3%
O=C(COc1ccc(F)cc1)N(CC1=CCS(=O)(=O)C1)c1ccccc1 -2.7%
Cc1ccc(S(=O)(=O)N2CCC(C(=O)N[C@@H](C)C(=O)NCCc3ccccc3)CC2)cc1 0.4%
O=C(N1CCOCC1)N1CCOCC1 0.3%
CC(C)Cc1nc(N2CCOCC2)c(C#N)c2c1CCC2 -2.2% [at 20.6 µM]
CCCCCCCCCCCC(=O)O[C@H](CC(=O)O)C[N+](C)(C)C 1.4%
Cc1noc(C)c1-c1nc(Nc2ccccc2)c2ccccc2n1 -2.9% [at 9.22 µM]
O=C(O)c1nn(-c2ccc(Cl)cc2)c2c1C(=O)c1ccccc1C2=O 4.5% [at 9.22 µM]
Fc1ccccc1OCCCCn1cncn1 0%
O=[n+]1c2c(n([O-])c3cc(Br)ccc31)CCC2 5.1%
COC(=O)[C@H]1[C@H]2C[C@H]3c4[nH]c5ccccc5c4CCN3C[C@@H]2CC[C@@H]1O
CCOC(=O)c1cc2occc2n1CC(=O)N1CCN(C(=O)c2ccco2)CC1 2.3%
Cc1cc2c(cc1C)NC1=C(N2)O[C@H](c2c[nH]c3ccc(COc4ccccc4)cc23)C1=O 2.2% [at 9.22 µM]
NC(=NC(=O)c1ccccc1)C1=C(O)CCC1=O -3.4%
COc1ccc(-n2c(SC)nc(O)cc2=O)cc1 0%
O=C(CSc1ncccn1)NC(=O)NCc1ccccc1 -1.4%
NCCCNCCCCN(CCCN)/[N+]([O-])=N/O -1.4%
Cn1cccc1C(=O)N1CCC[C@@]2(CCN(Cc3nccs3)C2)C1 4.6% [at 9.22 µM]
COCCn1c(=O)c(-c2ccccc2)nc2cnc(N3CCOCC3)nc21 -2.7% [at 9.22 µM]
Cn1c(=NC(=O)CSCC(=O)N2CCOCC2)sc2ccccc21 0.2%
Cc1ccc2[nH]c(=O)c(COC(=O)c3ccccn3)cc2c1 0%
CCOC(=O)c1[nH]c2ccc(C)cc2c1N=C(C)N(C)C 3%
Cc1cc(C(=O)CC#N)c(C)n1CC(F)(F)F 1.2%
Cc1ccc(NC(=O)c2cccc(N(C)C)c2)cc1NC(=O)c1ccc(O)cc1 -0.4%
CCON=C1C(C)(C)C(C)(C)C(C)(C)C1(C)C 6.6% [at 9.22 µM]
Cc1ccc(S(=O)(=O)N(C)CC(=O)N2CCc3ccccc32)cc1 2.4%
COc1cccc(-c2cc(NCCc3c[nH]c4ccc(OC)cc34)ncn2)c1 5.1% [at 9.22 µM]
CC(C)c1ccc2c(c1)c(SC(C)(C)C)c(CC(C)(C)C(=O)O)n2Cc1ccc(Cl)cc1
C#CCCCCCCCCCCCCCCCC(=O)O 2.4%
N#CCCn1c(=O)c(-c2cc(F)cc(F)c2)nc2cnc(Oc3ccccc3)nc21 -4.9% [at 9.22 µM]
CCOc1cccc(NC(=O)CC#N)c1 3.4%
O=C1c2ccccc2C(Nc2ccc3c(c2)OCCO3)N1Cc1ccco1 (stereo not drawn) -3.4%
CCNCCCNCCCNCCCNCC -0.4%
N#CC1=C(SCc2ccccc2)NC(=O)C(C#N)C12CCCC2 (stereo not drawn) 3.3%
O=C(c1cccc(F)c1)N1CCC2(CC1)CCN(c1ccccc1)CC2 -1.6% [at 9.22 µM]
COc1ccc(OCC(=O)OCC(=O)Nc2ccc(S(=O)(=O)N3CCCCC3)cc2)cc1 4.8%
O=S(=O)(O)c1ccc(O)c2ncccc12.O=S(=O)(O)c1ccc(O)c2ncccc12.[Zn] 2.3% [at 9.22 µM]
Cc1cccc(CNc2ccnc(-c3cccnc3)n2)c1 0% [at 9.22 µM]
N#CCCN1CCN(S(=O)(=O)c2ccc(S(=O)(=O)NC3CCCCC3)cc2)CC1 -2.3%
Cc1ccc(-c2nn(CC(C)(C)C)c3ncnc(N)c23)cc1 3.8%
CCn1c(Cc2ccccc2)nnc1SCC(=O)Nc1ccccc1 -1.7%
CCc1c(C)[nH]c(=S)c(C#N)c1C -0.6%
COc1ccc(C)cc1NC(=O)CSc1nc(SC)ns1 6.4%
CN(C)c1cc[n+](Cc2ccccc2)cc1 2.3%
Nc1nnc(C2CCCC2)s1 0%
CN(c1nc2ccccc2n2c(-c3ccco3)nnc12)S(=O)(=O)c1ccccc1 -2.6%
CN1CCN(CC(O)COCc2ccc3c(c2)OCO3)CC1 (stereo not drawn) -0.1%
